Screening results: PubChem BioAssay, several laboratories
A selection: hits, their analogues and other compounds. The true share with any hit is near 27%.
sEH act: increases human soluble epoxide hydrolase activity | activation, % at 2 µM | actives 0.04% (n = 91,000) | purified human sEH enzymatic activity, activator screen; in the data active = activation above about 37%
CYP2C9 inhib: blocks human cytochrome P450 2C9; CYP2C9 Supersomes, luciferin-H conversion, luminescence; P11712; actives 20% (n = 96,000); inhibition, % at 5 µM;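 active = blocking of liver enzyme CYP2C9 beyond about 50% at 5 µM, limit read from the data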
CYP2C19 inhib: blocks human cytochrome P450 2C19. CYP2C19 Supersomes, luciferin-H EGE luminescence, 30 min. inhibition, % at 5 µM. actives 21% (n = 96,000). AID 778;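 active = CYP2C19 inhibition above a set limit at 5 µM in the primary screen, cut at about 50% in these data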;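 also: plate controls were negative control wells for no effect and 2.5 mM tranylcypromine positive control for full effect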
Target sequence (P33261 whole entry, looked up): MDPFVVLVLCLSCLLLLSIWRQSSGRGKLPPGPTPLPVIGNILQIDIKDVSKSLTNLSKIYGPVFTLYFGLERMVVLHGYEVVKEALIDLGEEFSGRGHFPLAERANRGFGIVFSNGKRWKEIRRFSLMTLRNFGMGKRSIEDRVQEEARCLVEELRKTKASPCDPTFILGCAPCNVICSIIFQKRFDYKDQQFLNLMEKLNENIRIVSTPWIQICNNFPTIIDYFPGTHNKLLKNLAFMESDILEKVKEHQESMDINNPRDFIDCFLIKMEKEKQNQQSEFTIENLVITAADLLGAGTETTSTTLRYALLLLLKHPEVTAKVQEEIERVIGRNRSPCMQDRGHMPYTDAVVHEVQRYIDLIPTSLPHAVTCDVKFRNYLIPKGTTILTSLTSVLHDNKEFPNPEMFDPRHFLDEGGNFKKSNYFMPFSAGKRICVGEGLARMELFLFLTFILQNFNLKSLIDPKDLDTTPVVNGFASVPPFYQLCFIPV
sEH inhibitor: blocks human soluble epoxide hydrolase activity; recombinant human sEH enzymatic activity assay; inhibition, % at 2 µM; actives 0.34% (n = 91,000); in the data active = inhibition above about 80%
CYP2C9 activ: activators of human CYP2C9; P11712; actives 1.4% (n = 96,000); recombinant CYP2C9, luciferin-H conversion, luminescence; active compounds read high; factor 1 = untreated enzyme, 0 = blocked; AID 1024; activation factor at 5 µM;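 active = activation factor of 2 or more for CYP2C9 at a 5 µM dose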;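 also: 0 = sulfaphenazole-blocked wells and 1 = vehicle-only wells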
CYP2C19 act: cytochrome P450 2C19 (human) activation; P33261; AID 1025; 96,000 tested, under 10 active; recombinant CYP2C19, luciferin-H EGE luminescence; active compounds read high; 0 = fully inhibited enzyme, 1 = untreated enzyme; activation factor at 5 µM;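 active = activation factor of at least 2 at 5 µM in the primary screen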;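 also: 0 = wells with 2.5 mM tranylcypromine and 1 = vehicle-only wells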
* = called active by the depositor; x = not tested or not shown.

SMILES	sEH act	CYP2C9 inhib	CYP2C19 inhib	sEH inhibitor	CYP2C9 activ	CYP2C19 act
CCCCN1C(=O)NC2NC(=O)NC21 (stereo not drawn)	-8	x	x	8	x	x
Cc1cc2c(c(SCC(=O)N(C)c3ccccc3)n1)C(=O)OC2	20	14	63*	-18	0.9	0.4
C=CCSc1nncn1/N=C/c1ccc(OC)cc1	10	36	82*	-13	0.6	0.2
CC(C)(C)CC(C)(C)Nc1c(-c2ccc(O)cc2)nc2cnccn12	-16	x	x	16	x	x
Cc1ccc(N(C)C(=O)N2CCN(S(=O)(=O)c3c(C)cc(C)cc3C)CC2)cc1	-3	75*	64*	5	0.3	0.4
CCOC(=O)c1nn(-c2cccc(Cl)c2)c(C)c1C(C)=O	-7	64*	100*	8	0.4	0
Cc1c(CNC(=O)c2nn3c(c2Cl)NC(c2ccccc2)CC3C(F)(F)F)cnn1C (stereo not drawn)	x	44	33	x	0.6	0.7
c1ccc(-c2nc3cnccn3c2Nc2ccc3c(c2)OCCO3)cc1	14	x	x	-11	x	x
CCn1nnnc1SCC(=O)c1ccc(C)cc1	-2	x	x	7	x	x
O=C(CCCN1C(=O)CCC1=O)Nc1ccc2c(c1)OCCO2	-9	16	15	11	0.8	0.9
N#C/C(C(=O)NCc1ccccc1)=C1\SC(CCO)C(=O)N1c1ccccc1 (stereo not drawn)	5	x	x	-6	x	x
CCCNC(=O)CCn1c(-c2ccc(C)cc2)cc(C(=O)OCC)c1C	-4	62*	66*	3	0.4	0.3
CCc1ccc(-c2cc(C(=O)Nn3cnnc3)c3ccccc3n2)cc1	7	99*	83*	-4	0	0.2
CCOC(=O)c1cc(-c2ccc(F)cc2)n(CC(=O)Nc2nccs2)c1C	12	x	x	-13	x	x
Cc1ccc(-c2csc(N3CCC(NS(=O)(=O)c4ccc5c(c4)OCCO5)CC3)n2)cc1	-4	63*	47	3	0.4	0.5
C=CCNCC(=O)NN=C(c1ccccc1)c1ccccc1	2	9	20	-3	0.9	0.8
O=[N+]([O-])c1ccc(N2CCCCC2)cc1N1CCOCC1	7	30	28	-9	0.7	0.7
Cc1nc2c(o1)CCc1ccccc1C2N1CCN(C)CC1 (stereo not drawn)	x	-17	-7	x	1.2	1.1
CN(C)S(=O)(=O)Oc1ccsc1C(=O)Nc1cccc(Cl)c1Cl	4	72*	84*	-2	0.3	0.2
CC1(C)CC(=O)C(/C=N/n2cnc3ccccc3c2=O)=C(O)C1	-6	-1	-5	7	1	1
Cc1ccccc1OCCCC(=O)Nc1nccs1	8	36	80*	-10	0.6	0.2
Cc1ccc(CC(CC(=O)O)C(=O)NC2CCCCC2)cc1 (stereo not drawn)	-1	2	6	0	1	0.9
CCCCn1c(SCC(=O)NCc2ccco2)nc2ccc(N3CCOCC3)cc2c1=O	x	60*	22	x	0.4	0.8
CCn1c(Cn2nnc(-c3ccccc3)n2)nnc1SCC(=O)Nc1cccc(C)c1C	2	57*	68*	-2	0.4	0.3
Cc1cc(NC(=O)c2noc3c2CCc2ccccc2-3)n(-c2ccccc2)n1	x	4	-1	x	1	1
SMILES	sEH act	CYP2C9 inhib	CYP2C19 inhib	sEH inhibitor	CYP2C9 activ	CYP2C19 act
Cc1onc(-c2ccccc2)c1C(=O)NCC1CCN(C(=O)c2c(-c3ccccc3)noc2C)CC1	0	32	18	3	0.7	0.8
COc1ccc(S(=O)(=O)Cc2ccc(C(=O)NCc3ccccn3)o2)cc1	x	33	3	x	0.7	1
Clc1ccccc1CSc1ncccn1	1	-34	53*	-1	1.3	0.5
COCCN(CCOC)Cc1c(C)[nH]c2ccccc2c1=O	5	35	65*	-3	0.7	0.4
CC(C)Oc1ccc(C(=O)N/N=C/c2ccc(-c3ccc(S(=O)(=O)Nc4ncccn4)cc3)o2)cc1	-51	84*	19	50	0.2	0.8
CCOC(=O)C1CCN(C(=O)CN(c2ccc(OC)cc2)S(=O)(=O)c2c(C)nn(C)c2C)CC1	x	49	31	x	0.5	0.7
O=C(CCNS(=O)(=O)c1cccs1)NCc1ccccc1	5	23	83*	-6	0.8	0.2
CCCCC(=O)Nc1ccc(C(=O)N2CCCC(C(=O)OCC)C2)cc1 (stereo not drawn)	-15	-1	92*	17	1	0.1
COc1ccc(NC(=O)CSc2nccn2-c2ccccc2)c(OC)c1	x	2	95*	x	1	0
CCOc1ccc(-c2cc(CCCC(=O)NCCc3ccc(OC)c(OC)c3OC)no2)cc1	-9	66*	22	8	0.3	0.8
COc1ccc(OC)c(N2C(=O)CC(C(C)c3ccccc3)C2=O)c1 (stereo not drawn)	2	19	66*	-2	0.8	0.3
COc1ccccc1N(CN1CCCC1=O)C(=O)COc1ccccc1	x	7	8	x	0.9	0.9
COCCNC(=O)COc1ccccc1Cl	-8	-5	27	8	1	0.7
O=C(Cn1ncc2c3ccccc3n(Cc3ccc(F)cc3)c2c1=O)N1CCN(c2ncccn2)CC1	-7	95*	99*	10	0	0
O=c1c2c3c(sc2n2cnnc2n1Cc1ccccc1)CN(Cc1ccccc1)CC3	-3	74*	66*	2	0.3	0.3
COc1ccc(S(=O)(=O)NCc2csc(-c3cccnc3)n2)cc1	20	68*	91*	-21	0.3	0.1
O=c1c2ccccc2nc(SCc2nnc(-c3ccccc3)o2)n1-c1ccccc1	x	95*	35	x	0	0.6
Cc1cccc(OCCSCc2nc3ccccc3[nH]2)c1	-4	61*	72*	5	0.4	0.3
CCCCCCC(=O)Nc1cc2c(C)cc(=O)oc2cc1C	5	-155	41	-2	2.5*	0.6
C=C(C)COc1ccc(-c2n[nH]c(C)c2Oc2ccccc2OC)c(O)c1	17	81*	81*	-18	0.2	0.2
Cc1ccc(-n2c(C)cc(/C=N/NC(=O)c3ccncc3)c2C)c(C)c1	-18	22	18	17	0.8	0.8
